Only a selection was taken, and hits are over-represented in it overall.
TTR transcr act = activators of transthyretin transcription | SH-SY5Y TTR promoter Gaussia luciferase, luminescence; 100% = recombinant luciferase protein wells | activation, % at 16.7 µM | hit rate 1.3% among 92,000 | AID 1117267;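 active = activation above the mean of all tested compounds plus 3 SD, cut at about 9.5% in these data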;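 note: cells exposed to compounds for one day before reading; 0% = median of all test compound wells on the plate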
HuH7 TTR inh = HuH7 TTR transcription inhibition, counter-screen. HuH7 TTR promoter-Gaussia luciferase reporter, luminescence. hit rate 4% among 1,100. shares compounds with TTR transcr act. inhibition, % at 16.7 µM;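 active = average inhibition above the solvent-only control wells' mean plus 3 SD, cut at about 15% in these data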;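 note: 0% = cells with DMSO only and 100% = cells with inhibitor control FD; inhibitors lower well luminescence so higher value means more inhibition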
TTR up confirm = confirmation of human transthyretin transcription activators; shares compounds with TTR transcr act; SHSY5Y TTR promoter Gaussia luciferase, luminescence; 100% = purified Lucia enzyme wells, no cells; activation, % at 16.7 µM; 1,100 tested, under 10 active;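 active = mean activation above a set limit taken from the earlier primary screen, cut at about 11% in these data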;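 note: 0% = DMSO-treated cells and 100% = recombinant Lucia luciferase without cells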
Active calls of the source: *.

SMILES	TTR transcr act	others
CC1CCc2[nH]c3ccc(C(=O)NCC4CCCO4)cc3c2C1 (configuration not stated)	5
CCOC(=O)c1c(CN2CCCCC2)oc2ccc(OC)cc12	-1
O=C(OCc1cn(Cc2ccccc2F)nn1)N1CCCC1	0
C[C@H](O)[C@@H]1C(=O)N2CCc3ccc(N4CCN(C)CC4)cc3[C@@H]2C[C@@H]1N(C)C(=O)NC1CCCCC1	0
CC(C)[C@H](NC(=O)c1ccc(Cl)cc1Cl)C(=O)NNc1cccc(C(=O)O)c1	-1
Cn1c(CNC(=O)c2ccc(Cl)cc2)nnc1SCC(=O)N1CCOCC1	5
CS(=O)(=O)c1ccc(C(=O)N(CCc2ccccc2)Cc2ccccc2)cc1	9.7*	HuH7 TTR inh=-8;TTR up confirm=1
COC(=O)[C@]12C[C@H](CC(=O)N3CCC(c4ccccc4)CC3)C(=O)N(Cc3ccccc3)C1=C[C@H](COCc1ccccc1)O[C@@H]2C	-2
CC(=O)c1cccc(N2C(=NC(=O)CCc3ccccc3)SC3CS(=O)(=O)CC32)c1 (configuration not stated)	0
Cc1ccc(CNC(=O)O[C@H]2CC[C@@]34CCCN3C(=O)CCC[C@H]4[C@H]2C)o1	0
CCn1c(SCc2nc3ccccc3s2)nnc1-c1cccs1	15*	HuH7 TTR inh=-23;TTR up confirm=0
O=C(COC(=O)c1cccc(S(=O)(=O)N2CCCCC2)c1)NCc1cccc(Cl)c1	-2
COc1cccc(NC(=O)Cc2cccs2)c1	-2
COc1cccc(C(=O)Nc2ccc(Oc3nnc(-c4ccccc4)c4ccccc34)cc2)c1	0
O=C(Nc1ccc(F)cc1)OC1CC2CC1[C@H]1CCCCN1[C@H]2Cc1ccccc1 (some centres not stated)	4
CCC(C)[C@H](NC(=O)N1CCCCC1)C(=O)OC (some centres not stated)	0
Cc1ccc2c(c1)nnn2C1CCN(C(=O)NCc2ccccc2)CC1	9.7*	HuH7 TTR inh=6;TTR up confirm=-1
Cc1cc(NC(=O)CSCC(=O)OCc2nnc(-c3ccc(F)cc3)o2)no1	-1
O=C1c2ccccc2C(=O)N1CCN1CCCCC1	-2
CCN1CCN(c2nc3sc4c(c3c3ncnn23)CC(C)CC4)CC1 (configuration not stated)	11*	HuH7 TTR inh=-31;TTR up confirm=0
N#Cc1ccc(-c2cccnc2)nc1SCC(N)=O	1
COc1ccc(/C=C2\N=C3CCCCCN3C2=O)cc1	3
Cn1nnc(NC(=S)NC(=O)/C=C/c2ccco2)n1	8
Cc1ccc(SCc2cc(-c3ccc(Cl)cc3)on2)cc1	1
N#CCCSC(=S)C1CCCC1=N (configuration not stated)	-1
SMILES	TTR transcr act	others
CC1CN(c2ccc(NS(=O)(=O)c3ccccc3)cc2C(=O)O)CC(C)O1 (configuration not stated)	-1
Cc1ccc(C(=O)NCCNC(=O)c2ccc(C)nc2)cc1	1
COCCNC(=O)CN(CC1CCCO1)C(=O)CCC(=O)Nc1ccccn1 (configuration not stated)	16*	HuH7 TTR inh=-4;TTR up confirm=0
CCc1nc2c(OCC3COc4ccccc4O3)cccn2c1N(C)C(=O)c1ccccc1F (configuration not stated)	-1
C[C@H]1CN([C@@H](C)CO)C(=O)CCCn2cc(nn2)CO[C@@H]1CN(C)C(=O)OCc1ccccc1	1
CCN(CC)S(=O)(=O)c1ccc(N2CCOCC2)c(NC(=O)Cc2ccc(Cl)cc2)c1	-3
Cc1ccc(C(C(=O)NC2CCCC2)N(Cc2cccnc2)C(=O)c2snc(C(N)=O)c2N)o1 (configuration not stated)	0
COc1ccc(CN2C(=O)c3cccnc3C2=O)cc1S(=O)(=O)NCc1ccc(C)cc1	-2
Cn1nc(C(C)(C)C)cc1N1C(=O)CCC1(C)C(=O)Nc1ccc2ccccc2c1 (configuration not stated)	1
CC(C)c1ccc(NC2CCCN(C(=O)CCN3CCCCC3=O)C2)cc1 (configuration not stated)	0
O=C(NNC(=O)c1cc(F)c(F)cc1Cl)c1ccc(NS(=O)(=O)c2cccs2)cc1	1
O=C(Nc1ccc2ncccc2c1)c1ccccc1Cl	11*	HuH7 TTR inh=-7;TTR up confirm=-1
CCOC(=O)CCCC(=O)N1CCOCCOCCN(C(=O)CCCC(=O)OCC)CCOCCOCC1	-1
CC1(C(=O)NC2CCc3ccccc32)CCN1CCc1ccccc1 (configuration not stated)	0
Cc1cccc(CC(=O)Nc2sc(C(C)C)cc2C(=O)N2CCOCC2)c1	1
O=C(Cc1ccc(NC(=O)C2CCCN(C(=O)C3CC3)C2)cc1)Nc1ccc(C(=O)N2CCOCC2)cc1 (configuration not stated)	3
Cc1cccc(NC(=O)C(C)Sc2nc3ccccc3c(=O)n2CCCN2CCOCC2)c1 (configuration not stated)	21*	HuH7 TTR inh=-11;TTR up confirm=1
O=C(CN1C(=O)NC2(CCCCC2)C1=O)Nc1ccc(N2CCCCC2)cc1	10*	HuH7 TTR inh=-4;TTR up confirm=0
COc1ccc(S(=O)(=O)Nc2cccc3c2O[C@H](CN(C)C(=O)Nc2ccc(C(F)(F)F)cc2)[C@@H](C)CN([C@H](C)CO)C3=O)cc1	-3
CCN(CC)c1ccc(/C=N/NC(=O)c2ccc([N+](=O)[O-])cc2)cc1	0
O=C1/C(=C/c2ccncc2)CCC/C1=C\c1ccncc1	-6
COc1ccc(-n2nc([N+](=O)[O-])c(=NCCC3=CCCCC3)n2O)cc1	0
CC(C)N1CCC(=O)NC1=O	2
Cc1ccccc1C(=O)NCC(=O)c1ccccc1	2
CCOC(=O)N1C(=O)NC(=O)C1c1ccc(OC)cc1 (configuration not stated)	-1
SMILES	TTR transcr act	others
COC(=O)C1CN(C(=O)OC(C)(C)C)C2=C1C(=O)CC(C)(C(=O)OC(C)(C)C)C2 (configuration not stated)	3
CC(/C=C1\SC(=S)N(C(C(=O)O)c2ccccc2)C1=O)=C\c1ccccc1 (configuration not stated)	0
CCN(CC(=O)NCc1ccc(Cl)cc1)C(=O)CSCC(=O)Nc1cccc(C)c1	0
O=C(CN1C(=O)S/C(=C\c2ccccn2)C1=O)Nc1ccc(F)cc1	-1
Cc1ccc(C(=O)CSc2nnc3c4ccccc4nc(Cc4ccccc4)n23)cc1	0
C[C@H]1[C@H](N(Cc2cccs2)Cc2cccs2)CC[C@@]23CCCN2C(=O)CCC[C@@H]13	1
CCC[C@H]1[C@@H](NC(=O)c2cccc(N(C)C)c2)CC[C@@]23CCCN2C(=O)CCC[C@@H]13	3
Cc1ccccc1NC(=O)Cc1nc(COC(=O)c2cc(Cl)ccc2O)cs1	-1
O=S(=O)(c1ccc(SCCOc2ccc(Cl)cc2)nc1)N1CCCC1	21*	HuH7 TTR inh=7;TTR up confirm=-1
Cc1c(C(=O)N2CCc3ccccc3C2)oc2ccc(S(=O)(=O)N3CCCCCC3)cc12	1
COc1ccc(CNC(=O)C(OC(=O)c2ccco2)c2ccccc2F)cc1 (configuration not stated)	-2
COC(=O)[C@]12C[C@H](CC(=O)NCCCN3CCCC3=O)C(=O)N(Cc3ccco3)C1=C[C@H](COCc1ccccc1)O[C@@H]2C	6
CC(C)C[C@H]1CNC(=S)N1C[C@H]1CCCN1C[C@H](CC(C)C)N1C[C@H](Cc2ccc(O)cc2)N(CC2CCCCCC2)C1=S	25*	HuH7 TTR inh=9;TTR up confirm=-1
Cc1ccc(/C=N/NC(=O)c2csc(C)c2)o1	23*	HuH7 TTR inh=16*;TTR up confirm=-2
CC(=O)N(C)c1ccc(N=Nc2c(C)[nH]n(-c3ccccc3)c2=O)cc1	11*	HuH7 TTR inh=-4;TTR up confirm=0
